Laboratory results taken from PubChem BioAssay (NCATS).
Inconclusive results are not listed. Calls of active or inactive are those of the source. Unless noted, the call rests on the fitted dose curve; in most records, active means well fitted curve in the direction sought with a large enough effect; inconclusive means small, poorly fitted or top-dose-only effect, or another doubt; inactive means no such curve, though single readings can be large; an effect the other way counts as inactive or inconclusive.

Tests used:
[1] = biological target: Muscarinic acetylcholine receptor M1 (Rattus norvegicus) (UniProt P08482); experiment: qHTS Assay for Antagonists of Acetylcholine Muscarinic M1 Receptor: Measurement of IP-One Response (AID 944); further: nearly all actives have a fitted effect of over 75% in size
Muscarinic acetylcholine receptor M1 (Rattus norvegicus), sequence (P08482 whole entry, looked up): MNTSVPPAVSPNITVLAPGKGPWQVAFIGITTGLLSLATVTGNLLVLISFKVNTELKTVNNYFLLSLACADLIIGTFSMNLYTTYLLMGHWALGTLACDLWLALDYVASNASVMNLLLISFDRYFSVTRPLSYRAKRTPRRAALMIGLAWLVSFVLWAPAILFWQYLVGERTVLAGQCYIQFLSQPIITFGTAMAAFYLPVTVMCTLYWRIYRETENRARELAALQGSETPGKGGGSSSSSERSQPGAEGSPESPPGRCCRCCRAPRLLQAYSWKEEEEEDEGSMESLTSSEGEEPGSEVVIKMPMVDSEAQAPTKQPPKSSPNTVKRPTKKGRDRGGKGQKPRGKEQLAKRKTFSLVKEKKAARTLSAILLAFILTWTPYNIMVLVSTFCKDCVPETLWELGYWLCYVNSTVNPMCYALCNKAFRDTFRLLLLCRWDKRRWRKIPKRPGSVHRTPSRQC
In short: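 IP1 accumulation measured via TR-FRET between d2-IP1 and Eu-cryptate anti-IP1 antibody after carbachol (200 nM, EC80) stimulation for 30 min; rat M1-transfected CHO cells received compound 10 min before agonist.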

[2] = biological target: Pyruvate kinase (Leishmania mexicana) (UniProt Q27686); experiment: qHTS Validation Assay for Inhibitors of Leishmania Mexicana Pyruvate Kinase (AID 945)
Pyruvate kinase (Leishmania mexicana), sequence (Q27686 2-499 E452W): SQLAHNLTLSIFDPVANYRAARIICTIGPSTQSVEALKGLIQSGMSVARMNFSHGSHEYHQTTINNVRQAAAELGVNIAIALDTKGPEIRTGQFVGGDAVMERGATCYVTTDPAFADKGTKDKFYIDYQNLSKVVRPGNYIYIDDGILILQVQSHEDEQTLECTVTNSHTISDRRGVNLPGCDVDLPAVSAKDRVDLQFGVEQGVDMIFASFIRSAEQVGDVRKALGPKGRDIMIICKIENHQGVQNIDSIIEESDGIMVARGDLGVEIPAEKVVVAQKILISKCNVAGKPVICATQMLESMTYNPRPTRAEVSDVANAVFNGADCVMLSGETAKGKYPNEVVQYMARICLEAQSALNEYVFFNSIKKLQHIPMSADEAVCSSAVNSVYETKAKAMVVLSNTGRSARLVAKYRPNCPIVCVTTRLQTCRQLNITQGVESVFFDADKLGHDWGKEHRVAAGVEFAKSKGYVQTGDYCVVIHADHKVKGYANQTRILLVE
In short: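 Eight-point qHTS titrations; enzyme 0.2 nM LmPYK (E451W mutant); substrates 0.5 mM PEP, 0.1 mM ADP; 7 mM MgCl2; 1 h room temperature; PKLight luminescence normalized to neutral control.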

[3] = biological target: Pyruvate kinase PKM (Homo sapiens) (UniProt P14618); experiment: qHTS Assay for Activators of Human Muscle Pyruvate Kinase (AID 954; active means well fitted curve in the direction sought with a large enough effect, not every such curve was filed as active)
Pyruvate kinase PKM (Homo sapiens), sequence (P14618 whole entry, looked up): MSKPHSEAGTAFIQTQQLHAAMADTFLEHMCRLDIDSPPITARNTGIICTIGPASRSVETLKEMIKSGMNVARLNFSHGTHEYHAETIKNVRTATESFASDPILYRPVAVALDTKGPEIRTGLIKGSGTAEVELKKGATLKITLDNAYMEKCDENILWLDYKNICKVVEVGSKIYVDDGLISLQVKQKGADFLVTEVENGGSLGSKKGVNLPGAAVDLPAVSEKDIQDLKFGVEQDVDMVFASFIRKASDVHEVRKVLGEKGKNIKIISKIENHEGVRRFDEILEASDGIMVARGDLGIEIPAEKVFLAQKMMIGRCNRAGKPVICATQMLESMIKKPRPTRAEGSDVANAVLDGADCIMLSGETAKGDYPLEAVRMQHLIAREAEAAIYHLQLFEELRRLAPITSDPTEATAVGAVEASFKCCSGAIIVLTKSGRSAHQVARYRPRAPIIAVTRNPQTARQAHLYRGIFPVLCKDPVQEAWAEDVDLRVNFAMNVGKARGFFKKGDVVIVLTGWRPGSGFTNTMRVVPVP
In short: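 PKM2, human, >95% pure, 0.1 nM; PEP 0.5 mM (Km), ADP 0.1 mM; 50 mM imidazole pH 7.2, 50 mM KCl, 0.01% Tween 20, 0.05% BSA; 1 h RT; luciferase luminescence readout.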

[4] = biological target: alpha-glucosidase (Oryza sativa, rice) (UniProt Q653V4); experiment: Counterscreen for Glucocerebrosidase Inhibitors: qHTS Assay for Rice alpha-Glucosidase at pH 5.0 (AID 997)
In short: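 Endpoint fluorogenic assay at pH 5.0: compounds (0.7 nM to 77 uM) titrated against 4 nM rice enzyme and 400 uM 4-MU-alpha-glucoside for 20 min at room temperature; NaOH/glycine stop, read ex 365/em 440 nm, Hill-fitted AC50.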

[5] = Cytometric Cell-Based qHTS for Inhibitors of the mTORC1 Signaling Pathway in MEF (Tsc2-/-, p53-/-) Cells (AID 2660);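 further: Tsc2 and p53 null MEFs carrying empty vector with compound for 24 h; percent of cells above a phospho-rpS6 to PI ratio cutoff in each well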
In short: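 Cells are plated, treated with compound for 24 hrs at 37 degree Celsius, then fixed, blocked and immunostained for phospho-rpS6 Ser235/236. Propidium iodide counterstain follows. Per-well % positive cells is derived from the PI-normalized phospho-S6 signal.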

[6] = High Content Imaging Cell-Based qHTS for Inhibitors of the mTORC1 Signaling Pathway in MEF (Tsc2-/-, p53-/-) Cells (AID 2666); settings: at 38.3 µM (top of the series);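 further: percent of cells scored positive for phospho-rpS6 Ser235/236 immunostaining by imaging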
In short: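 Inhibition of rpS6 phosphorylation is measured by immunofluorescence imaging in empty-vector Tsc2-/-, p53-/- mouse embryonic fibroblasts after 24 hrs compound exposure at 37 degree Celsius. Results are reported as % positive cells per well.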

[7] = High Content Imaging Cell-Based qHTS for Inhibitors of the mTORC1 Signaling Pathway in MEF Cells (AID 2667);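 further: Tsc2-/- p53-/- MEFs stably re-expressing wild-type Tsc2 exposed 24 h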
In short: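 Fixed-cell imaging of phospho-S6 (Ser235/236, Alexa-488) after 24 hrs of compound treatment at 37 degree Celsius. Signal was normalized to Hoechst, and thresholds from the highest and lowest wells split cells into % active versus % non-active.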

[8] = Cytometry Cell-Based qHTS for Inhibitors of the mTORC1 Signaling Pathway in MEF cells (AID 2668);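 further: Tsc2-/- p53-/- mouse embryonic fibroblasts stably re-expressing wild-type Tsc2; percent cells positive for phospho-rpS6 Ser235/236 relative to propidium iodide stain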
In short: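 WT MEFs (Tsc2-/-, p53-/- stably re-expressing WT Tsc2) in DMEM + 10% FBS received compounds 24 hrs after plating, for 24 hrs at 37 degree Celsius. Fixed cells stained with Alexa-488 anti-phospho-rpS6 Ser235/236 and propidium iodide; laser-scanning cytometry read-out.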

[9] = biological target: Ubiquitin carboxyl-terminal hydrolase 2 (Homo sapiens) (UniProt O75604); experiment: qHTS Validation Assay for Inhibitors of Ubiquitin-specific Protease USP2a Using CHOP2 as the Reporter (AID 463106)
Ubiquitin carboxyl-terminal hydrolase 2 (Homo sapiens), sequence (O75604 whole entry, looked up): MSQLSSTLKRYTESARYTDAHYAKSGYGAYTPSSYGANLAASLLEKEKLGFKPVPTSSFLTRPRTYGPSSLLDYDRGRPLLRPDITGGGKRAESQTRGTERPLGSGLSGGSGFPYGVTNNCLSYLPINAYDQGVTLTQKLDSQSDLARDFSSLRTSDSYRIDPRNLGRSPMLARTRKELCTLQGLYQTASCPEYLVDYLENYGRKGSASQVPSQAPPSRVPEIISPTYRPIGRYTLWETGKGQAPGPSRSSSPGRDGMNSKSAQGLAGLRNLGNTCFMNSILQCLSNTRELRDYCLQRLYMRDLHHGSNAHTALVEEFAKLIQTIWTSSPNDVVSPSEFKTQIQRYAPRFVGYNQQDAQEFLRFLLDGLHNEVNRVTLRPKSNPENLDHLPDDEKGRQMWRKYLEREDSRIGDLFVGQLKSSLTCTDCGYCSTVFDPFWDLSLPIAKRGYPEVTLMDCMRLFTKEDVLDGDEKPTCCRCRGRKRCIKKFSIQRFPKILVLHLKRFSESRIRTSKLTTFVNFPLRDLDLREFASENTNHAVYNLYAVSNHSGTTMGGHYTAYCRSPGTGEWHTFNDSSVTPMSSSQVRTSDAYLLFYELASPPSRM
In short: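 Inhibition is expressed relative to NEM as the full-inhibition control, with concentration-response curves classed by fit quality, magnitude and activity. Enzyme (USP2 core, 10nM) meets 25nM Ub-CHOP2 after compound preincubation; readings are taken at 60min.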

[10] = biological target: DNA polymerase III PolC-type (Bacillus subtilis (strain 168)) (UniProt P13267); experiment: qHTS Validation Assay for the Inhibitors of DNA Replication in Gram-Positive Bacteria (AID 485295);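 further: PicoGreen fluorescence of double-stranded DNA made on primed circular M13 template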
DNA polymerase III PolC-type (Bacillus subtilis (strain 168)), sequence (P13267 whole entry, looked up): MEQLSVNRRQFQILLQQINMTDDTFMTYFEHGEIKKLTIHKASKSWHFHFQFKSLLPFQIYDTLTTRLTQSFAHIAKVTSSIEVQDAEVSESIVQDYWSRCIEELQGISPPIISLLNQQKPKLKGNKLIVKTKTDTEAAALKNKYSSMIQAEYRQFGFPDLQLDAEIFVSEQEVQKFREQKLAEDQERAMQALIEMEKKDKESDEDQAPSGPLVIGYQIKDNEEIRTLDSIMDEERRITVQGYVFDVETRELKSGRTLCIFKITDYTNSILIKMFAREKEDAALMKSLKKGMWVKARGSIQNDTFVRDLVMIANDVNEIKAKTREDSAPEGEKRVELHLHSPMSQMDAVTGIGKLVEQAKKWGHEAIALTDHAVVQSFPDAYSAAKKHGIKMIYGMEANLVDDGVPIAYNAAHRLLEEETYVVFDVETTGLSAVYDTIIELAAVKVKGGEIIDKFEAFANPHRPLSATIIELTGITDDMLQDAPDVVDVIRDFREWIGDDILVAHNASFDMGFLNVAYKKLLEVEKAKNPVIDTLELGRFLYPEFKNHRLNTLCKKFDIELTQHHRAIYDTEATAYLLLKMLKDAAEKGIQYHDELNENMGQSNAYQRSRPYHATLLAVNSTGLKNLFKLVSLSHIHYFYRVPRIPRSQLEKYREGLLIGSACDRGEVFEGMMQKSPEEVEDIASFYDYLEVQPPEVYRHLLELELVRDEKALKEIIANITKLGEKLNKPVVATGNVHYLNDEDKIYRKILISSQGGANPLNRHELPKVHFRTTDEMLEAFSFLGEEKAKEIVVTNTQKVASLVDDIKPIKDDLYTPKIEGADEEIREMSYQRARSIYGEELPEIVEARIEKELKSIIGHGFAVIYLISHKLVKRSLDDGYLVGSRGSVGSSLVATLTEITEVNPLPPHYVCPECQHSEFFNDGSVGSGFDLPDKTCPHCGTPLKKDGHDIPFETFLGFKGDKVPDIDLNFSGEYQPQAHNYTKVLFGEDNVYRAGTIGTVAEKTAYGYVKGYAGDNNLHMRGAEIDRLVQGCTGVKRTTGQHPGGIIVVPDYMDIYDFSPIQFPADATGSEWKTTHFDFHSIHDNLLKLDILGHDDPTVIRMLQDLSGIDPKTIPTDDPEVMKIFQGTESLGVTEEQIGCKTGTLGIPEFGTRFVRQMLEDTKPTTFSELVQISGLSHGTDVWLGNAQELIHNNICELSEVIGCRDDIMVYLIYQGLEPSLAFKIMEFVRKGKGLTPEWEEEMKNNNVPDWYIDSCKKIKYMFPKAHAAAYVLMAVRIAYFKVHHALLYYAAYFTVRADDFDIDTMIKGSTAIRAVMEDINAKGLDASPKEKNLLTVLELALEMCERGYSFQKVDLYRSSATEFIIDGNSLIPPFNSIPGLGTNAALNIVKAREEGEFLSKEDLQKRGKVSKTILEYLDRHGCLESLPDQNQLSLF
In short: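 Reconstituted B. subtilis holoenzyme (Pol III, beta clamp, SSB, primase) was preincubated with compound at room temperature, then given single-stranded circular M13Gori plus dNTPs and NTPs. EDTA-containing PicoGreen stopped the reaction, and dsDNA product was read by fluorescence.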

[11] = biological target: Tumor susceptibility gene 101 protein (Homo sapiens) (UniProt Q99816); experiment: qHTS Validation Assay for Iinhibitors of HIV-1 Budding by Blocking the Interaction of PTAP/TSG101 (AID 485342; calls by dose curve)
In short: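 Tsg101 binding domain (10 uM final) in pH 7.5 HEPES/NaCl/Tween 20/EDTA/TCEP buffer was mixed with pin-transferred compounds, then FITC-labeled PTAP peptide (50 nM final) was added; after 20 min at r.t., fluorescence polarization was read.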

[12] = biological target: Beta-2 adrenergic receptor (Homo sapiens) (UniProt P07550); experiment: qHTS validation assay of beta-arrestin-biased ligands of beta2-adrenergic receptor (AID 485366)
In short: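 Compound series up to 46 microM applied to beta2-AR/beta-arrestin Tango cells, 18 hr, 37 degrees C, 5% CO2. Read-out: tTA-driven luciferase luminescence, converted to %Activity; concentration-response curves assigned curve classes.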

[13] = biological target: Thioredoxin reductase 1, cytoplasmic (Rattus norvegicus) (UniProt O89049); experiment: qHTS Assay for Substrates of Mammalian Selenoprotein Thioredoxin Reductase 1 (TrxR1) (AID 488772);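 further: a drop in NADPH fluorescence below the no-compound background marks a TrxR1 substrate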
Thioredoxin reductase 1, cytoplasmic (Rattus norvegicus), sequence (O89049 whole entry, looked up): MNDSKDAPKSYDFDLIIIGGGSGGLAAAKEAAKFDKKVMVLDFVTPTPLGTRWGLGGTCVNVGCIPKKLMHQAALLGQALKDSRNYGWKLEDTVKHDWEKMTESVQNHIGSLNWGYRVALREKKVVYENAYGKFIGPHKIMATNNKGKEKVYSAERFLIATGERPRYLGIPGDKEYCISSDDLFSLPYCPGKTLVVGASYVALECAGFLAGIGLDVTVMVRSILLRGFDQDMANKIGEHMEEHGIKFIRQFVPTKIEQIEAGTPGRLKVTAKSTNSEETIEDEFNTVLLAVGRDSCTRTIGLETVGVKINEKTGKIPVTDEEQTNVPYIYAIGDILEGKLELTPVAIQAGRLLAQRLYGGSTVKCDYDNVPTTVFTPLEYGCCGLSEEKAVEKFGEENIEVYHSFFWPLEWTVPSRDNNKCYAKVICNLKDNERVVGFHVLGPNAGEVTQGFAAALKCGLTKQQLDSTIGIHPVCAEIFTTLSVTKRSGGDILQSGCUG
In short: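 In this dual-purpose format, potential substrates are identified from the first fluorescence read after selenite addition, not from the 8-minute delta. Rat enzyme is preincubated with NADPH and then with compound at ~22 deg C.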

[14] = biological target: Thioredoxin reductase 1, cytoplasmic (Rattus norvegicus) (UniProt O89049); experiment: qHTS Assay for Inhibitors of Mammalian Selenoprotein Thioredoxin Reductase 1 (TrxR1) (AID 488773);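 further: drop in NADPH fluorescence over an 8 min run after selenite addition; nearly all actives have a fitted effect of over 40% in size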
In short: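 Inhibition is scored from the loss of NADPH fluorescence between first and last reads of an 8-min kinetic run. Selenite (400 uM) was the substrate, added after 15 min compound preincubation at room temperature.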

[15] = biological target: Flap endonuclease 1 (Homo sapiens) (UniProt P39748); experiment: qHTS Validation Assay for the Inhibitors of Human Flap endonuclease 1 (FEN1) (AID 488816)
Flap endonuclease 1 (Homo sapiens), sequence (P39748 whole entry, looked up): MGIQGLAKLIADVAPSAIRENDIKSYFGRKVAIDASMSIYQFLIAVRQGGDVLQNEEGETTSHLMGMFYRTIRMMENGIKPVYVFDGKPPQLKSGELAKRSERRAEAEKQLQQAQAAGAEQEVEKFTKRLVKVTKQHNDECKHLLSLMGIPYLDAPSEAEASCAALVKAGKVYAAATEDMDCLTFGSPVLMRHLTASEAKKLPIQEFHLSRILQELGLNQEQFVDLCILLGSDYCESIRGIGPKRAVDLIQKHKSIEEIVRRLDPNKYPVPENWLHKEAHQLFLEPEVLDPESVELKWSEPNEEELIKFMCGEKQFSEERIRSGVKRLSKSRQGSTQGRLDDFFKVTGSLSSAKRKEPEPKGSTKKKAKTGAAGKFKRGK
In short: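 Steps: add FEN1 (10 nM reagent) or buffer only; pin compounds; hold 15 min at room temperature; start with substrate, 50 nM final; read at 0 and 15 min; correct, normalize and fit a four-parameter Hill curve.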

[16] = biological target: M-phase phosphoprotein 8 (Homo sapiens) (UniProt Q99549); experiment: qHTS Validation Assay for Inhibitors for MPP8 Chromodomain Interactions with Methylated Histone Tails (AID 488949);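 further: AlphaScreen signal from MPP8 chromodomain bound to biotinylated H3K9me3 peptide; top concentration of the series differs between compounds; nearly all actives have a fitted effect of over 55% in size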
In short: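 MPP8 (50 nM) was preincubated with biotinylated H3(1-18)K9me3 peptide (50 nM) in PBS pH 7.4, 0.01% Tween-20 for 30 min at room temperature, then with compounds for 30 min; binding was detected by AlphaScreen.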

[17] = biological target: Methanococcus maripaludis chaperonin (MmCpn) (UniProt Q6LX38); experiment: High-Throughput Screening for Modulators of Cytosolic Chaperonin Activity: MmCpn Primary Screen (AID 488978);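 further: 50 nM MmCpn enzyme hydrolysing 30 µM ATP at 37 °C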
In short: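 MmCpn (50 nM final) was preincubated with compound 5 min at RT, then 30 uM ATP (final) was added and the reaction ran 10 min at 37C. ADP produced was detected by Transcreener HTRF (ex 320 nm; em 590/665 nm).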

[18] = biological target: D(1A) dopamine receptor (Homo sapiens) (UniProt P21728); experiment: HTS Assay for Allosteric Agonists of the Human D1 Dopamine Receptor: Primary Screen for Agonists (AID 488981)
D(1A) dopamine receptor (Homo sapiens), sequence (P21728 whole entry, looked up): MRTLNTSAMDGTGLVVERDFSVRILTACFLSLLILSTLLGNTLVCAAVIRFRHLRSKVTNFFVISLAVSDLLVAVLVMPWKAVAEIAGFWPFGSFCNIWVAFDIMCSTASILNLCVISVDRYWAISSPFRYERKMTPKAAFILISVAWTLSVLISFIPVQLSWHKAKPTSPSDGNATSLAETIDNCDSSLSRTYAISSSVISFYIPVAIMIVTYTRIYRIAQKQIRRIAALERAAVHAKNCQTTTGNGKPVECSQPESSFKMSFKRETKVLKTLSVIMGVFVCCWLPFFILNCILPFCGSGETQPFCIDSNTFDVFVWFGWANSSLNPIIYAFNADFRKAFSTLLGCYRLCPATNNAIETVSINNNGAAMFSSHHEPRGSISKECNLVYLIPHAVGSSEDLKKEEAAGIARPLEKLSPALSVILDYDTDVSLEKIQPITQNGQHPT
In short: (§1)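 Tetracycline-induced HEK293 T-REx cells force-coupled to calcium signalling were incubated overnight at 30 C and dye-loaded at room temperature. Calcium flux over 180 s after compound addition flagged agonists; a further 180 s read after EC20 dopamine flagged potentiators.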

[19] = biological target: D(1A) dopamine receptor (Homo sapiens) (UniProt P21728); experiment: HTS Assay for Allosteric Agonists of the Human D1 Dopamine Receptor: Primary Screen for Potentiators (AID 488982)
In short: as §1

[20] = biological target: D(1A) dopamine receptor (Homo sapiens) (UniProt P21728); experiment: HTS Assay for Allosteric Agonists of the Human D1 Dopamine Receptor: Primary Screen for Antagonists (AID 488983);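 further: calcium flux response to an EC80 dopamine challenge measured with no-wash dye; nearly all actives have a fitted effect of over 65% in size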
In short: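 Calcium-flux read-out in inducible HEK293 T-REx cells expressing D1, dye-loaded 30–90 min at room temperature. Kinetic reads: 180 s after compound (agonist phase), then 180 s after an EC80 dopamine challenge.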

Measured: Potency

CC[C@@H](CO)Nc1nc(NCc2ccccc2)c2ncn(C(C)C)c2n1
inactive: all assays above
